This is a sample that favours compounds with a hit; in the whole collection about 7.4% have one here.
NPC1 prom act: activators of NPC1 promoter; Huh7 NPC1 promoter luciferase reporter, 24 h; Potency, µM (highest dose often 9.22 µM), for inactives: at the highest dose activation, actives largely listed as activators; 2.4% of 320,000 active; also: % of control where 0% means no effect; nearly all actives have a fitted effect of over 60% in size
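Cells: Huh7 expressing luciferase under the NPC1 promoter, 1500/well. Seeded 2 h, compound added, incubated 24 h at 37 °C. Luciferase reagent, 10 min ambient, then luminescence.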
FLuc modulator: counter-screen for miR-21 project: firefly luciferase inhibitors or activators. Potency, µM (series often up to 57.5 µM), for inactives: at the highest dose activity change, negative = inhibition, most hits filed as inhibitors. 6.9% of 360,000 active. purified FLuc, Km substrates, luminescence inhibition. P08659. AID 588342;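 also: plate controls were vehicle for no effect and reference inhibitor for full effect; nearly all actives have a fitted effect of over 55% in size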
Target sequence (P08659 whole entry, looked up): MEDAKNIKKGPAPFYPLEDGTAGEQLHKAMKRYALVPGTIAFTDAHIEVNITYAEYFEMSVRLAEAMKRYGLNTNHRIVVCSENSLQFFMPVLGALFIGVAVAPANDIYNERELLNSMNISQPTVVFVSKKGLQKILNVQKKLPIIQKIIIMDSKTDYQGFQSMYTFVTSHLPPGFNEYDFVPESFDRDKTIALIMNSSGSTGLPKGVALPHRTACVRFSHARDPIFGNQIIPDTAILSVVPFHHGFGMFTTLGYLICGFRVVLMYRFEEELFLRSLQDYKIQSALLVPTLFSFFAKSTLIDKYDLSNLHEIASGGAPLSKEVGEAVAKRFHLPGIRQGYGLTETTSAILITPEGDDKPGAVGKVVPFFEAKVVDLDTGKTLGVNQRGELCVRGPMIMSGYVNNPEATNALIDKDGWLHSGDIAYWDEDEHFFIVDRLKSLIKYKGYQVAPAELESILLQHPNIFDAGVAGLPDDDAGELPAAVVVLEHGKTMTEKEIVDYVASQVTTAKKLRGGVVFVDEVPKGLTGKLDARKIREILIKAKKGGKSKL
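Purified P. pyralis luciferase (10nM final) with 10uM D-luciferin and 10uM ATP (Km levels) in 50mM Tris acetate pH 7.5, 10mM Mg acetate, 0.01% Tween-20, 0.05% BSA; qHTS 6-point titration, ~60 µM downward; luminescence read.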
SMN2 splice up: enhancers of SMN2 splice variant expression; Potency, µM (highest dose often 46.1 µM), without a hit: at the top dose activity change, positive = activation, usual class: activators; 2.8% of 210,000 active; HEK293 SMN2-luciferase splicing reporter, luminescence, 30-36 h; also: % of control where 0% means no effect; nearly all actives have a fitted effect of over 55% in size
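HEK293 cells carry an SMN2 minigene-luciferase reporter in which exon 7 inclusion puts luciferase in frame. Cells were seeded at 2000 cells/well, attached for 10-12 hours, then exposed to compounds for 30-36 hours at 37C before ONE-Glo luminescence.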
ELG1 genotox: induces genotoxicity in HEK293T cells with luciferase-tagged ELG1. HEK293T ELG1-luciferase reporter, luminescence, 16 h. Potency, µM (titrated, usually from 46 µM), for inactives: at the top dose activity change, positive = activation, usual class: activators. 1.3% of 330,000 active. AID 504466; also: % of control where 0% means no effect; nearly all actives have a fitted effect of over 60% in size
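After overnight (16 hr) compound treatment at 37 °C, ELG1-luciferase HEK293T cells were lysed with ONE-Glo; luminescence quantified 30 min later at room temperature.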
Rab9 promoter act: Rab9 promoter activation; 2.8% of 320,000 active; AID 485297; Huh7 Rab9 promoter-luciferase reporter, luminescence, 24 h; Potency, µM (highest dose often 9.22 µM), inactives show at the highest dose activation, negative = inhibition, most hits filed as activators; also: % of control where 0% means no effect; nearly all actives have a fitted effect of over 60% in size
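Using Huh7 cells stably transfected with Rab9 promoter–luciferase, compounds were incubated 24 h at 37 °C, 5% CO2; luciferase luminescence was read 10 min after reagent addition.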
Starred values were filed as active, the others as inactive; u = inconclusive; x = no result shown; [ ] = remark or other dose. Calls follow the shape of the dose curve; as a rule, active = well fitted curve in the direction sought with a large enough effect; inconclusive = small, poorly fitted or top-dose-only effect, or another doubt; inactive = no such curve, though single readings can be large; an effect the other way counts as inactive or inconclusive. Potency is read from the fitted curve at half-maximal effect.

SMILES	NPC1 prom act	FLuc modulator	SMN2 splice up	ELG1 genotox	Rab9 promoter act
CCN(CC)c1ccc(C=Nc2ccc(C)cc2C)c(O)c1	27.5%	3.38µM*	x	9.3%	u
O=C(CN1C(=O)S/C(=C\c2ccc(C(=O)O)cc2)C1=O)Nc1ccccc1	-0.6%	-14.4%	x	-2.0%	3.4%
O=C(Nc1nc2cc3c(cc2s1)OCO3)c1ccco1	0.251µM*	0.239µM*	x	4.2%	0.224µM*
O=C(c1nc2ccccc2s1)N1CCSCC1	23.3%	u	10.0%	18.4µM*	u
Cc1ccc(NC(=O)c2c(C)noc2C)cc1	-0.1%	3.0%	-18.1%	2.7%	-1.5%
Clc1ccc(-n2ncc3c(NCc4ccco4)ncnc32)cc1	u	6.01µM*	-18.8%	-7.3%	2.51µM*
CN1C(=O)/C(=N/OC(=O)c2ccccc2)c2ccccc21	-5.3%	7.57µM*	-8.0%	0.0%	-3.5%
O=C(c1cc(-c2ccc3c(c2)OCO3)on1)N1CCCCC1	0.316µM*	0.849µM*	x	0.116µM*	0.501µM*
Cc1cccc(Nc2ncc3c(n2)CC(C)CC3=O)c1 (stereo not given)	3.55µM*	9.53µM*	11.2µM*	4.61µM*	3.55µM*
c1ccc(SCc2nc(-c3ccccn3)no2)cc1	3.55µM*	16.9µM*	11.2µM*	18.4µM*	u
CCN(CC(=O)Nc1ccc(NC(C)=O)cc1)C(=O)CCCSc1nc2ccccc2[nH]1	-0.7%	-0.8%	x	-14.1%	-1.4%
O=C(COc1ccc(Cl)cc1Cl)NC(=O)NC1CCCC1	u	9.53µM*	x	u	u
Cc1ccc2nc(NC(=S)NC(=O)c3cccs3)sc2c1	3.55µM*	1.07µM*	u	u	1.12µM*
O=C(N/N=C/c1ccccn1)c1ccc2nc[nH]c2c1	20.6%	u	x	-11.6%	2.8%
CC(C)=CC(=O)OCc1cc([N+](=O)[O-])cc2c1OCOC2	10.2%	23.9µM*	u	u	u
CCCc1ccc(-c2ccc(C(=O)O)cc2)nc1	u	1.51µM*	2.51µM*	u	0.398µM*
CC(=O)NC12CC3CC(C1)CC(C(=O)OCC(=O)c1ccc4c(c1)OCCO4)(C3)C2	0.501µM*	0.239µM*	-1.6%	u	0.1µM*
O=C1/C(=C/c2ccco2)CCC1C1CCCC1 (stereo not given)	0.5%	8.49µM*	-9.4%	23.1µM*	-0.8%
O=C(Cc1ccc(Cl)cc1)Nc1ccc2oc(-c3ccccc3F)nc2c1	x	-13.5%	13.9%	x	x
COc1ccc(-c2cn(-c3ccc(C)cc3)c(S(=O)(=O)CC(=O)Nc3ccccc3)n2)cc1	x	u	12.6µM*	x	x
Cc1ccn2c(NC3CCCC3)c(-c3cccs3)nc2c1	15.7%	19µM*	9.0%	-3.4%	u
COc1cc(OC)c(C(=O)OCC(=O)NCCc2ccccc2)cc1OC	-4.3%	-3.5%	16.1%	-1.3%	1.0%
c1ccc(-c2csc3ncnc(NCc4ccccn4)c23)cc1	-6.5%	-16.4%	x	-12.8%	-17.9%
CCOC(=O)[C@H]1[C@H]2COc3ccc(OC)cc3[C@@H]2N2C(=O)[C@H](C)NC(=O)[C@@]12C	1.1%	-0.6%	x	4.7%	1.2%
CCC(C)N1CCC(Oc2ccc(C(=O)NCc3ccccn3)cc2)CC1 (stereo not given)	10.9%	-1.0%	x	-4.7%	5.0%
SMILES	NPC1 prom act	FLuc modulator	SMN2 splice up	ELG1 genotox	Rab9 promoter act
CN(C)S(=O)(=O)c1ccc(-c2csc(N/N=C/c3ccc(O)cc3)n2)cc1	-20.0%	10.7µM*	x	u	-34.1%
CNc1oc(/C=C/c2ccccc2)nc1C#N	u	2.69µM*	11.2µM*	u	3.16µM*
CCCc1nc2ccccc2c(=O)n1/N=C/c1ccc(O)cc1	2.2%	2.0%	-6.4%	-5.0%	u
O=C(O)c1ccccc1-c1ccccc1C(=O)Nc1nc2ccccc2s1	-4.9%	0.2%	x	4.0%	-1.7%
COc1ccc(-n2ncc3c(NCc4cccs4)ncnc32)cc1	2.51µM*	9.53µM*	u	u	1.12µM*
COc1cccc(-c2nc(-c3ccc(NC(=O)c4cccs4)cc3)no2)c1	30.0%	13.5µM*	-16.5%	13.7%	u
COc1ccc(/C=N\NC(=O)C2COc3ccccc3O2)cc1O (stereo not given)	-0.7%	23.9µM*	x	6.8%	-3.1%
COC(=O)c1ccccc1NC(=O)N1CCN(c2ccc(OC)cc2)CC1	-2.8%	2.5%	-12.0%	-3.3%	-4.1%
CCn1cc(S(=O)(=O)c2ccccc2)c(=O)c2cc(F)c(N3CCN(c4ccccc4)CC3)cc21	x	-2.6%	x	x	x
Cc1ccnc(NC(=O)CSc2ccc3c(c2)OCCO3)c1	17.6%	u	x	18.3µM*	4.8%
COCCNc1c(-c2cc3ccc(C)c(C)c3[nH]c2=O)nc2ccccn12	2.51µM*	3.38µM*	x	u	0.708µM*
Cc1cc(NCc2ccccc2)n2ncc(-c3ccccc3)c2n1	1.58µM*	2.39µM*	x	4.11µM*	0.891µM*
Cc1cc(NC(=O)c2ccccc2[N+](=O)[O-])ccc1Br	28.5%	16.9µM*	26.5%	u	u
Cc1ccc(NC(=O)C2C(=O)N(CCO)C3(C)CC2c2ccccc2O3)cc1 (stereo not given)	7.1%	-0.9%	u	9.6%	19.1%
COc1ccc(-n2ncc3c(NCc4ccco4)ncnc32)cc1	2.24µM*	9.53µM*	u	u	1.41µM*
Cc1ccc(CNC(=O)CCc2c(C)nc3c4c(C)cc(C)nc4nn3c2C)cc1	x	-2.1%	22.3%	x	x
Cc1ccc(SCc2cc(=O)c3c(=O)n(-c4ccccc4)[nH]c3[nH]2)cc1	1.8%	u	17.6%	-2.7%	0.3%
CCCc1ccccc1OCCNC(=O)c1cc(=O)n(C)c(=O)n1C	-3.9%	2.3%	-0.1%	-10.5%	-3.9%
CCN(Cc1cnn(C)c1)Cc1nc(C(c2ccccc2)c2ccccc2)no1	-1.2%	-2.9%	x	-2.2%	5.0%
Cc1nnc(S(=O)(=O)c2ccc(N=Nc3c(N)nc(N)nc3N)cc2)s1	x	x	16.2%[9.22 µM]	x	x
Cc1nc2c(C(=O)NCCc3ccc(Cl)cc3)cnn2c(C)c1Cc1ccc(F)cc1	x	1.5%	x	x	x
Cc1occc1C(=O)Nc1ccc(S(N)(=O)=O)cc1	0.0%	u	8.0%	2.0%	6.9%
O=C(CSc1nc(=O)[nH]c2c1CCCC2)NCc1ccc(F)cc1	x	-0.7%	x	x	x
C=CCn1c(C)cc(C(=O)CSc2nc3ccccc3o2)c1C	0.631µM*	1.9µM*	u	1.64µM*	u
O=C(NNC(=O)c1ccccc1O)c1cccc(Br)c1	u	16.9µM*	x	13.4%	19.3%
Cc1c(CC(=O)NCCCCCC(=O)O)c(=O)oc2c(C)c3oc4c(c3cc12)CCCC4	0.4%	u	x	1.1%	5.4%
Cc1cc(C)c2oc(-c3cc(NC(=O)Cc4ccccc4)ccc3Cl)nc2c1	x	-2.8%	-2.4%	x	x

Source: PubChem
